Test results reported in the supplement of paper PMC10849652.
The full data set covers some 7,900 targets. This sample favours those with a hit. About 0.6% of all pairs of compound and target were hits.

Assays:
Experiment in all cases: log2 fold change, soluble protein after heating vs DMSO (PISA); higher = thermal stabilisation; K562 cells, 10 uM, 30 min; active = over 0.2 and 3.5 SD of the protein, either way, in both replicates (recomputed)
[1] = compound: COC1=CC=C(C=C1)CN2C=CC3=C2C=C(C=C3)C(=O)NO
In short: (§1)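 Values are thermal stability changes relative to control samples and are taken from duplicates. They are stated as log2 fold changes. Before quantification by TMTpro 16plex LC-MS/MS with equalised channel sums, K562 cells at 2×10^6 cells/mL were treated with 10 μM compound for 30 min, heated in aliquots for 3 min across 48°C-58°C, pooled, extracted in PBS with 0.5% NP-40 at 4°C, and centrifuged at 21,000xg for 90 min to give the soluble supernatant.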

filanesib = compound: CON(C)C(=O)N1N=C(c2cc(F)ccc2F)S[C@@]1(CCCN)c1ccccc1 [filanesib]
In short: as §1

zotarolimus = compound: CO[C@H]1C[C@@H]2CC[C@@H](C)[C@@](O)(O2)C(=O)C(=O)N2CCCC[C@H]2C(=O)O[C@H]([C@H](C)C[C@@H]2CC[C@H](n3cnnn3)[C@H](OC)C2)CC(=O)[C@H](C)/C=C(\C)[C@@H](O)[C@@H](OC)C(=O)[C@H](C)C[C@H](C)/C=C/C=C/C=C/1C [zotarolimus]
In short: as §1

idasanutlin = compound: COc1cc(C(=O)O)ccc1NC(=O)[C@@H]1N[C@@H](CC(C)(C)C)[C@](C#N)(c2ccc(Cl)cc2F)[C@H]1c1cccc(Cl)c1F [idasanutlin]
In short: as §1

alisertib = compound: COc1cc(Nc2ncc3c(n2)-c2ccc(Cl)cc2C(c2c(F)cccc2OC)=NC3)ccc1C(=O)O [alisertib]
In short: as §1

[2] = compound: COc1cc2nc(-c3cc(F)ccc3O)nc(N[C@@H]3CNC[C@H]3C(C)(C)O)c2cc1OC
In short: as §1

gefitinib = compound: COc1cc2ncnc(Nc3ccc(F)c(Cl)c3)c2cc1OCCCN1CCOCC1 [gefitinib]
In short: as §1

[3] = compound: COc1cccc2cc(-c3nc([C@H]4CC[C@H](C(=O)O)CC4)n4ncnc(N)c34)[nH]c12
In short: as §1

lapatinib = compound: CS(=O)(=O)CCNCc1ccc(-c2ccc3ncnc(Nc4ccc(OCc5cccc(F)c5)c(Cl)c4)c3c2)o1 [lapatinib]
In short: as §1

pictilisib = compound: CS(=O)(=O)N1CCN(Cc2cc3nc(-c4cccc5[nH]ncc45)nc(N4CCOCC4)c3s2)CC1 [pictilisib]
In short: as §1

[4] = compound: CS(=O)(=O)c1ccc(-c2cnc(N)c(C(=O)Nc3ccccc3)n2)cc1
In short: as §1

crizotinib = compound: C[C@@H](Oc1cc(-c2cnn(C3CCNCC3)c2)cnc1N)c1c(Cl)ccc(F)c1Cl [crizotinib]
In short: as §1

[5] = compound: C[C@@H]1COCCN1C2=NC(=NC(=C2)C3(CC3)S(=O)(=O)C)C4=C5C=CNC5=CC=C4
In short: as §1

[6] = compound: C[C@H](C1=CC=C(C=C1)C(=O)NC2=C3C=CNC3=NC=C2)N
In short: as §1

duvelisib = compound: C[C@H](Nc1ncnc2nc[nH]c12)c1cc2cccc(Cl)c2c(=O)n1-c1ccccc1 [duvelisib]
In short: as §1

gandotinib = compound: Cc1cc(Nc2cc(CN3CCOCC3)c3nc(C)c(Cc4ccc(Cl)cc4F)n3n2)n[nH]1 [gandotinib]
In short: as §1

tozasertib = compound: Cc1cc(Nc2cc(N3CCN(C)CC3)nc(Sc3ccc(NC(=O)C4CC4)cc3)n2)n[nH]1 [tozasertib]
In short: as §1

[7] = compound: Cc1cc(SCc2sc(-c3ccc(C(F)(F)F)cc3)nc2C)ccc1OCC(=O)O
In short: as §1

doramapimod = compound: Cc1ccc(-n2nc(C(C)(C)C)cc2NC(=O)Nc2ccc(OCCN3CCOCC3)c3ccccc23)cc1 [doramapimod]
In short: as §1

ispinesib = compound: Cc1ccc(C(=O)N(CCCN)[C@@H](c2nc3cc(Cl)ccc3c(=O)n2Cc2ccccc2)C(C)C)cc1 [ispinesib]
In short: as §1

Measured: log2 fold change

MPHOSPH10 (UniProt O00566)
UniProt O00566, sequence (O00566 whole entry, looked up): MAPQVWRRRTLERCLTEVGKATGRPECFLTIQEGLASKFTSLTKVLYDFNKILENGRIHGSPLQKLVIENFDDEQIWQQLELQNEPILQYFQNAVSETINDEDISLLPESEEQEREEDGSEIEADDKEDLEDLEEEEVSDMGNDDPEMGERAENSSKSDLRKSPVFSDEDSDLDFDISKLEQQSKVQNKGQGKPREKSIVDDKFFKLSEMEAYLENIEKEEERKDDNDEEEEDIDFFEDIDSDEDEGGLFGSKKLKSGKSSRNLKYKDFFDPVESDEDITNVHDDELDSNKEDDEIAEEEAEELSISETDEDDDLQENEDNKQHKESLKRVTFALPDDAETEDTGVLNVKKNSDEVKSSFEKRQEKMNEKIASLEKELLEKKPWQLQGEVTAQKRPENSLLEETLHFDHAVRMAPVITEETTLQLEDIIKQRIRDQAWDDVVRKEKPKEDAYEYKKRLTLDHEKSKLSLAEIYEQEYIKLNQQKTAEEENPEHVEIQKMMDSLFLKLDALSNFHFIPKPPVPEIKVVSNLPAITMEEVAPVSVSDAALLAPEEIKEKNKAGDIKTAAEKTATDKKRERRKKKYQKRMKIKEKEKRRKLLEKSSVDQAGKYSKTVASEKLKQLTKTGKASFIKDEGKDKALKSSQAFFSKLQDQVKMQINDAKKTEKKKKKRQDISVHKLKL
active: filanesib 0.561
inactive: [1] -0.139 | zotarolimus 0.053 | idasanutlin 0.271 | alisertib -0.061 | [2] -0.166 | gefitinib 0.026 | [3] -0.031 | lapatinib 0.174 | pictilisib -0.105 | [4] -0.083 | crizotinib 0.026 | [5] -0.25 | [6] 0.353 | duvelisib -0.047 | gandotinib 0.189 | tozasertib 0.016 | [7] -0.046 | doramapimod 0.049 | ispinesib -0.023

MORC3 (UniProt Q14149)
inactive: [1] 0.013 | filanesib -0.04 | zotarolimus 0.015 | idasanutlin 0.021 | alisertib 0.039 | [2] 0.146 | gefitinib -0.082 | [3] 0 | lapatinib -0.058 | pictilisib 0.196 | [4] 0.058 | crizotinib 0.052 | [5] 0.197 | [6] -0.106 | duvelisib 0.106 | gandotinib -0.017 | tozasertib 0.185 | [7] 0.122 | doramapimod -0.067 | ispinesib 0.041

NUMA1 (UniProt Q14980)
inactive: [1] 0.002 | filanesib 0.266 | zotarolimus 0.13 | idasanutlin 0.07 | alisertib -0.088 | [2] -0.223 | gefitinib -0.001 | [3] -0.247 | lapatinib 0.062 | pictilisib 0.021 | [4] 0.117 | crizotinib -0.001 | [5] -0.071 | [6] 0.089 | duvelisib -0.073 | gandotinib -0.066 | tozasertib 0.108 | [7] 0.07 | doramapimod 0.178 | ispinesib -0.089

NCOR1 (UniProt O75376)
UniProt O75376, sequence (O75376 whole entry, looked up): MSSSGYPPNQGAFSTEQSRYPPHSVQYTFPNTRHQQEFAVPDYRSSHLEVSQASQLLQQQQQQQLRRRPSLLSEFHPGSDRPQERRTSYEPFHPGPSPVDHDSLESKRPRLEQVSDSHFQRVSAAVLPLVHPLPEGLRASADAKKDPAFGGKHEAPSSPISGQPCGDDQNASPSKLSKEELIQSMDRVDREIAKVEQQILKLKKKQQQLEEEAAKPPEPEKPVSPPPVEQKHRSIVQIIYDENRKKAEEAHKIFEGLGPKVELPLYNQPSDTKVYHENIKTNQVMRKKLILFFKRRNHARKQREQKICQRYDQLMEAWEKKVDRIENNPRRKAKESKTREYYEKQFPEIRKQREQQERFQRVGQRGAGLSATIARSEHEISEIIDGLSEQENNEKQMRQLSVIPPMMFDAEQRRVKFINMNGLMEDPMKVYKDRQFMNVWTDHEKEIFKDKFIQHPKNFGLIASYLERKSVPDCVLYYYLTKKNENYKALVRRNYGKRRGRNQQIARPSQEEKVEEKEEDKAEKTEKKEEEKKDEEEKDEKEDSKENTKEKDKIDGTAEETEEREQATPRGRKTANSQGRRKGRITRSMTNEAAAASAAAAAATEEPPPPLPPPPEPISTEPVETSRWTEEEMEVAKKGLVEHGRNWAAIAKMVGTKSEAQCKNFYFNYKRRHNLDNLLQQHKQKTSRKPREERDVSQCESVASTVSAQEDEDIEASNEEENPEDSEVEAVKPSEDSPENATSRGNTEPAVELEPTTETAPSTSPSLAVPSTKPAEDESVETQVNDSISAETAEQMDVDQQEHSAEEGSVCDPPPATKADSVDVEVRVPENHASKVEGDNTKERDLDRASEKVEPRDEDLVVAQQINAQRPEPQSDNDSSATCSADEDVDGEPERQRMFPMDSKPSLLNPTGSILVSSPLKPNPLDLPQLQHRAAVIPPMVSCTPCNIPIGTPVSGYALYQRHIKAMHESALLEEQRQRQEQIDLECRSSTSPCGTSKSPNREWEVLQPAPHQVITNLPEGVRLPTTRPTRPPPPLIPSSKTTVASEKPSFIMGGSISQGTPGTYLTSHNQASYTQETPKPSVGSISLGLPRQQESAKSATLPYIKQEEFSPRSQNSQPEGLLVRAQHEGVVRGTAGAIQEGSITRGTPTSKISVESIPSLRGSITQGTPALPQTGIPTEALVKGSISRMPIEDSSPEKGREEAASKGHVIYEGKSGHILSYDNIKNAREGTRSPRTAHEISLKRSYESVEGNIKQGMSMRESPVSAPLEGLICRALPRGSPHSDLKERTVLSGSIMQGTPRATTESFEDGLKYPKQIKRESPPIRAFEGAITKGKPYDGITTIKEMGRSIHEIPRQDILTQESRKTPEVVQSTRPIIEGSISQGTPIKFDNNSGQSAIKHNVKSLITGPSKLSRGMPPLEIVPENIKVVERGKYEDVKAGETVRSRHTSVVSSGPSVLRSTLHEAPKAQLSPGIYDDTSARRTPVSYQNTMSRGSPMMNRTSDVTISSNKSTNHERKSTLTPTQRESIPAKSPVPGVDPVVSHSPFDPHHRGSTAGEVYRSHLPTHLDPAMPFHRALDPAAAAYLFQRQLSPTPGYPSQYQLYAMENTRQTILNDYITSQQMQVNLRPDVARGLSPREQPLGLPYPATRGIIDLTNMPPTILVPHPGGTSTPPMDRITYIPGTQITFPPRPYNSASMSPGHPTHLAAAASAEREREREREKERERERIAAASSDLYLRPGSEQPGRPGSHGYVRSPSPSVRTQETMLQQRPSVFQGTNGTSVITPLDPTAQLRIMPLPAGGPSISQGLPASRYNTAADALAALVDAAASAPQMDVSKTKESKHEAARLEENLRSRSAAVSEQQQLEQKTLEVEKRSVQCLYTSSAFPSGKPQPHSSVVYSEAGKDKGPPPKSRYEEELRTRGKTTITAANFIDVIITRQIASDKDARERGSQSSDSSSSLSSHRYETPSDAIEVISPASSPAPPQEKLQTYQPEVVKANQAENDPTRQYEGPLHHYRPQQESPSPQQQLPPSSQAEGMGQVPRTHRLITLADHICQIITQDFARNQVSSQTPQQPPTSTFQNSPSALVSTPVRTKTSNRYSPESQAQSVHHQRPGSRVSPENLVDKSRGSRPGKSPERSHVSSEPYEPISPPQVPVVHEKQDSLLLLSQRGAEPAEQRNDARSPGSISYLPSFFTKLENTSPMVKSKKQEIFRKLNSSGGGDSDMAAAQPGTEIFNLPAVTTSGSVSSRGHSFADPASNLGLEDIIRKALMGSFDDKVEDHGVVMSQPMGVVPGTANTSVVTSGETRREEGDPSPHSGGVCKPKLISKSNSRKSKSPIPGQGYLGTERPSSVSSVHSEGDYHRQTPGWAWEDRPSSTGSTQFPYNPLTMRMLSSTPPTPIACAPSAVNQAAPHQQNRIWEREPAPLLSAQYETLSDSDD
inactive: [1] -0.07 | filanesib 0.078 | zotarolimus 0.069 | idasanutlin 0.004 | alisertib -0.086 | [2] 0.128 | gefitinib -0.018 | [3] 0.064 | lapatinib -0.119 | pictilisib 0.135 | [4] -0.078 | crizotinib 0.017 | [5] 0.15 | [6] -0.064 | duvelisib 0.063 | gandotinib -0.007 | tozasertib 0.004 | [7] -0.061 | doramapimod -0.044 | ispinesib 0.004

OTUD4 (UniProt Q01804)
UniProt Q01804, sequence (Q01804 whole entry, looked up): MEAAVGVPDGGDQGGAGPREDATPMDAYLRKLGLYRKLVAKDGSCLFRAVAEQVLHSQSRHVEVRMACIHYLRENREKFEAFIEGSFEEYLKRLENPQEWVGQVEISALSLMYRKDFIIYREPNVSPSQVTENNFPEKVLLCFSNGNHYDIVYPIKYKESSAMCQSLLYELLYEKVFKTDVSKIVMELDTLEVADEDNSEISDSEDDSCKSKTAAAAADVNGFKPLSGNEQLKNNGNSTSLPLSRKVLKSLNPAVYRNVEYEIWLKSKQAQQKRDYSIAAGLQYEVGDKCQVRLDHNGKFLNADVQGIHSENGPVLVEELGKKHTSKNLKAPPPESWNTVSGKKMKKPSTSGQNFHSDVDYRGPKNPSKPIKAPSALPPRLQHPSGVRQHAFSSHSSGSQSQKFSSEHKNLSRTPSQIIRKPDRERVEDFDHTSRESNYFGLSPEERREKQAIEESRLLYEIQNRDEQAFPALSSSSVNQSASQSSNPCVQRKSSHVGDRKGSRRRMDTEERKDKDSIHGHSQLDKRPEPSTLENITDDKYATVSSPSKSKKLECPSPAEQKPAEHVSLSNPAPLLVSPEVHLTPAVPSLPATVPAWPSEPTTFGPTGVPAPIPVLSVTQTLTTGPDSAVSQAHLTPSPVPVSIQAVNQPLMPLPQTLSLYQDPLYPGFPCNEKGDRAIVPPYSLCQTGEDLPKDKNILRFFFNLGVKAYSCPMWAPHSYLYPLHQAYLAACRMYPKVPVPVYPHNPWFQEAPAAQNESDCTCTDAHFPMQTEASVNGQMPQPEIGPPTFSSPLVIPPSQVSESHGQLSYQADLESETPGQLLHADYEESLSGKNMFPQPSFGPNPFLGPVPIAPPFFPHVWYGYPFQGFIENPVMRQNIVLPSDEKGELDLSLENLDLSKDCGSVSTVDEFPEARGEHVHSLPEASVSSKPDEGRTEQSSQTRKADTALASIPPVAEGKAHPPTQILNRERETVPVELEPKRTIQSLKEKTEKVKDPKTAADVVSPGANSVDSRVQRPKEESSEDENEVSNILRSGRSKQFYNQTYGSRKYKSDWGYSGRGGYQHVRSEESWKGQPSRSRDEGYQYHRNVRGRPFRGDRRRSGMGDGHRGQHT
inactive: [1] -0.122 | filanesib 0.182 | zotarolimus 0.022 | idasanutlin 0.063 | alisertib -0.106 | [2] -0.062 | gefitinib 0.039 | [3] 0.013 | lapatinib 0.095 | pictilisib -0.025 | [4] 0.018 | crizotinib -0.001 | [5] -0.094 | [6] 0.106 | duvelisib -0.073 | gandotinib 0.059 | tozasertib 0.034 | [7] -0.001 | doramapimod 0.052 | ispinesib -0.034

NR2C2AP isoform 2 (UniProt Q86WQ0)
UniProt Q86WQ0, sequence (Q86WQ0 whole entry, looked up): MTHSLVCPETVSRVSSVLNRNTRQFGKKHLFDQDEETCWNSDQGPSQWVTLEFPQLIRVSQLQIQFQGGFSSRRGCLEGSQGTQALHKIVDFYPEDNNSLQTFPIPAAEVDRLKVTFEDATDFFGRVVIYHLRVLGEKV
inactive: [1] 0.101 | filanesib 0.01 | zotarolimus -0.014 | idasanutlin -0.062 | alisertib -0.066 | [2] -0.034 | gefitinib -0.01 | [3] 0.093 | lapatinib -0.011 | pictilisib 0.08 | [4] 0.085 | crizotinib 0.011 | [5] 0.138 | [6] 0.025 | duvelisib 0.044 | gandotinib -0.035 | tozasertib 0.08 | [7] 0.01 | doramapimod -0.17
active: ispinesib 0.285

NDUFA6 (UniProt P56556)
UniProt P56556, sequence (P56556 whole entry, looked up): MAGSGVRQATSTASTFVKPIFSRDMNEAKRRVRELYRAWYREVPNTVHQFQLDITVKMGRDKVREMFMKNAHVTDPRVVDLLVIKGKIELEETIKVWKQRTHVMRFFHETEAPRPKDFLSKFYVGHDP
active: idasanutlin -0.383
inactive: [1] 0.097 | filanesib -0.035 | zotarolimus 0.05 | alisertib 0.044 | [2] 0.048 | gefitinib -0.004 | [3] 0.068 | lapatinib 0.097 | pictilisib 0.087 | [4] 0.012 | crizotinib -0.044 | [5] 0.172 | [6] -0.078 | duvelisib 0.017 | gandotinib -0.22 | tozasertib -0.009 | [7] 0.098 | doramapimod -0.004 | ispinesib 0

NDUFB7 (UniProt P17568)
UniProt P17568, sequence (P17568 whole entry, looked up): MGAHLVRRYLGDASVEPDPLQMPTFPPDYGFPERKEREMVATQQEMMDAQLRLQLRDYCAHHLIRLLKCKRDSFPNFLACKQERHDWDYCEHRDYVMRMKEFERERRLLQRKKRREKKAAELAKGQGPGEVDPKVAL
inactive: [1] -0.011 | filanesib -0.023 | zotarolimus -0.03 | idasanutlin -0.025 | alisertib -0.051 | [2] -0.077 | gefitinib 0 | [3] 0.002 | lapatinib -0.013 | pictilisib -0.066 | [4] 0.004 | crizotinib 0.001 | [5] 0.03 | [6] -0.094 | duvelisib 0.006 | gandotinib -0.02 | tozasertib -0.018 | [7] -0.041 | doramapimod 0.021 | ispinesib 0.015
